Only a selection was taken, and hits are over-represented in it overall.
Rango-impB inh: qHTS Assay for Inhibitors of Rango (Ran-regulated importin-beta cargo) - Importin beta complex formation; Importin subunit beta-1 (Homo sapiens), Q14974; Rango CFP/YFP FRET sensor + importin beta, 45 min; Potency, µM (doses to about 92.2 µM), without a hit: at the highest dose inhibition of complex formation; 340,000 tested, 0.031% active; AID 540263, 2011;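 note: potency is the fitted concentration of half-maximal effect; 0% = DMSO wells and 100% = buffer wells lacking importin beta; nearly all actives have a fitted effect of over 15% in size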
Target sequence (Q14974 whole entry, looked up): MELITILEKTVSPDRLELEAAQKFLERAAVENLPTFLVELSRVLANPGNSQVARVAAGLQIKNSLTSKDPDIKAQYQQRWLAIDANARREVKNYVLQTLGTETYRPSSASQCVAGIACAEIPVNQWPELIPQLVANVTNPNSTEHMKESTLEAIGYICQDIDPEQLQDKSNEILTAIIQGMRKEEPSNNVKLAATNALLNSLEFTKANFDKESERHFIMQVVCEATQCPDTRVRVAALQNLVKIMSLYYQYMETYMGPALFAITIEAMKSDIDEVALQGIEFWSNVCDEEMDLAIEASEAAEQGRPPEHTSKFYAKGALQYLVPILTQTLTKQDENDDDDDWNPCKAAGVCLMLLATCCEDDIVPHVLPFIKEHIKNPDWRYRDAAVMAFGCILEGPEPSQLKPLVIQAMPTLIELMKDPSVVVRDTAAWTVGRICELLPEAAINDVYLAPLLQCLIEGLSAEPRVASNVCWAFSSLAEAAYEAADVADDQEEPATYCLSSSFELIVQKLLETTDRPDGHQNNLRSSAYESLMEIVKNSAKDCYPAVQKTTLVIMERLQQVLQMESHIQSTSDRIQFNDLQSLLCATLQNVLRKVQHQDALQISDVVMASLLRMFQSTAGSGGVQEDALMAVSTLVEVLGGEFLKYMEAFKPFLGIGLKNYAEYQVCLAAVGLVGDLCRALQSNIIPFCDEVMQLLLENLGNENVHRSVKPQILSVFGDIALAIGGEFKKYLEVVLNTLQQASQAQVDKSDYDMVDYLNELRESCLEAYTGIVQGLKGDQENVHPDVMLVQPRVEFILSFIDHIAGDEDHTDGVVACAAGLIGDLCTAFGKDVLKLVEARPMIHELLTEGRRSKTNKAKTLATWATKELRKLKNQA
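FRET biosensor (snurportin 1 IBB flanked by EYFP and cerulean), 50 nM, with compound 5 min, then 0.125 microM importin beta in PBS, 1 mM DTT, 0.02% Tween-20, 0.1% BSA. CFP/YFP ratio read after 45 min at room temperature; pre-read flags interference.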
ClpP mod: qHTS Assay for Activators of ClpP | ATP-dependent Clp protease proteolytic subunit (Bacillus subtilis (strain 168)), P80244 | purified B. subtilis ClpP, FRET peptide cleavage, 20 min | 340,000 tested, 1.9% active | Potency, µM (series often up to 57.5 µM), for inactives: at the top dose activity change, negative = active; active = well fitted falling curve with a large enough effect; inconclusive = small, poorly fitted or top-dose-only effect; inactive = no such curve, though single readings can be large or run the other way; note: potency is the fitted concentration of half-maximal effect; the source files actives as falling curves though it sought activators and does not explain the sign; nearly all actives have a fitted effect of over 65% in size
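ClpP 10 microg/mL final, pH 8 Tris/KCl buffer with BSA, glycerol, Tween-20; compound pinned in; FRET-FV substrate; RT 20 min; Ex320/Em430; ΔFRET vs ADEP 5.8 microM, DMSO, no enzyme.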
CBFb-RUNX1 inh: qHTS Assay for Compounds Blocking the Interaction Between CBF-beta and RUNX1 for the Treatment of Acute Myeloid Leukemia. Runt-related transcription factor 1 (Homo sapiens) + Core-binding factor subunit beta …. AlphaScreen CBFb-His/RUNX1-biotin binding, biochemical. Potency, µM (top dose mostly 59.8 µM), inactives show at the top dose activity, negative = inhibition, usual class: inhibitors. 230,000 tested, under 10 active; active = well fitted curve in the direction sought with a large enough effect; inconclusive = small, poorly fitted or top-dose-only effect, or effect the other way, or another doubt; inactive = no such curve, though single readings can be large or run the other way; note: % of control where 0% means no effect
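CBF-beta (His) and RUNX1 (biotin), 30 nM each; 20 min preassociation; + compound, 15 min; + beads 50 ng each (Ni, streptavidin), 90 min; RT; AlphaScreen read.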
MBNL1-CUG inh: qHTS Assay for Inhibitors of MBNL1-poly(CUG) RNA binding | Muscleblind-like protein 1 (Homo sapiens), Q9NR56 | TR-FRET MBNL1-His/biotin-(CUG)12 binding, 665/545 ratio | Potency, µM (titrated, usually from 57.5 µM), inactives show at the top dose activity change, negative = inhibition, most hits filed as inhibitors | 280,000 tested, 0.036% active; active = well fitted inhibition curve with a large enough effect in the signal ratio, with a control signal flat, not every such curve was filed as active; inconclusive = small, poorly fitted or top-dose-only effect, or effect the other way, or a change in a side signal; inactive = no such curve, though single readings can be large or run the other way; the % refers to the signal ratio; note: potency is the fitted concentration of half-maximal effect; % is set by controls: 0 for no effect and ±100 for the full control effect
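Compound titration spanned 92 nM–58 uM against the MBNL1-His/biotin-(CUG)12 complex. After 60 min at room temperature with 5 nM streptavidin-XL665 and 0.055 ng/ul terbium anti-His, ratiometric 665/545 nm emission (Ex 340 nm) normalized to controls.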
Rango dissoc inh: qHTS Assay for Inhibitors of RanGTP induced Rango (Ran-regulated importin-beta cargo) - Importin beta complex dissociation. Snurportin-1 (Homo sapiens) + GTP-binding nuclear protein Ran (Homo sapiens) + Importin …. Biochemical FRET Rango-importin beta, RanGTP-induced dissociation. Potency, µM (doses to about 46.1 µM), for the others: top-dose activity change, negative = inhibition. 340,000 tested, 0.071% active; note: potency is the fitted concentration of half-maximal effect; % of control where 0% means no effect; nearly all actives have a fitted effect of over 45% in size
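Quantitative HTS using a FRET biosensor: 0.1 uM Rango, 0.25 uM importin beta, 0.6 uM Ran, 2 mM GTP, 0.2 uM RCC1 final, PBS with DTT, Tween-20 and BSA. Post-read taken 45 min after Ran addition.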
Active calls of the source: *; ? = inconclusive; / = no result given; ! = a repeat was not active; [ ] = remark or other dose. Unless noted, calls come from the whole dose curve.

SMILES | Rango-impB inh | ClpP mod | CBFb-RUNX1 inh | MBNL1-CUG inh | Rango dissoc inh
COc1ccc(C2C(C(=O)c3ccccc3)=C(C)Nc3nc4ccccc4n32)c(OC)c1 (stereo unspecified) | ? | 1% | 6%[2.36 µM] | 14% | -9%
CCN1C(=O)[C@H]2[C@@H](c3ccc(-c4ccc(OC)cc4)c(OC)c3)N[C@@](Cc3ccccc3)(C(=O)OC)[C@H]2C1=O | -2% | 25µM* | / | / | -11%
Cc1cc(C)n(-c2ccc(C(=O)OCc3nnc(-c4ccccc4)o3)cc2)n1 | 4% | 35µM* | 18% | 0% | -9%
CCc1ccc(NS(=O)(=O)c2c(-c3ccccc3)csc2C(=O)OC)cc1 | / | -1% | / | / | /
Cc1cccc(OCC(=O)Nc2ccccc2OCc2cc(=O)n3ccccc3n2)c1 | / | -15% | / | / | /
Cc1cc(NC(=O)COC(=O)c2nccnc2N)n(-c2ccccc2)n1 | 1% | / | / | / | 3%
O=C(Cn1c(-c2cccs2)cc2cc(F)ccc21)N1CCN(c2ccccc2)CC1 | / | 16µM* | / | / | /
Nc1ncnc2c1c(-c1ccc(Oc3ccccc3)cc1)cn2C1CCCC1 | 2% | 28µM* | ? | / | -14%
Cc1cccc(NC(=S)N/C(=N/S(=O)(=O)c2ccccc2)c2ccccc2)c1 | 2% | 2.2µM*! | -2% | 5% | -9%
Cc1ccc(CSC2=NS(=O)(=O)c3ccccc32)cc1 | / | -1% | / | / | /
CCCCn1c(N)c(N(CCC(C)C)C(=O)c2ccccc2C)c(=O)[nH]c1=O | 1% | / | / | -5% | 1%
COc1cccc(N(CC(=O)NCCN2CCOCC2)S(=O)(=O)c2ccccc2)c1 | -2% | 18µM* | / | / | 28%
COc1ccc(-c2cc(C(F)(F)F)nc(SCCC(=O)NCc3ccccc3)n2)cc1 | 0% | 13µM* | 0% | -2% | 2%
Cc1ccc(CNc2nc3cc(-c4ccccc4)sc3c(=O)n2C)c(C)c1 | / | 28µM* | / | / | /
Clc1ccc(-c2ccc(/C=N/Nc3cc(N4CCOCC4)nc(N4CCOCC4)n3)o2)cc1 | ? | 7.9µM* | 3% | 10% | ?
CCc1ccccc1Nc1ncnc2c1cnn2-c1ccc(Cl)cc1 | / | 32µM* | / | / | /
Nc1c(S(=O)(=O)c2cccc(Cl)c2)c2nc3ccccc3nc2n1CCN1CCOCC1 | 1% | 32µM* | 4% | 4% | -2%
CC(=O)C(C)Oc1ccc2c3c(c(=O)oc2c1C)CCCC3 (stereo unspecified) | 1% | 98% | 7% | 0% | 7%
O=C1CC2(CCN(C(=O)c3ccc(Br)cc3)CC2)Oc2ccccc21 | -1% | 32µM* | / | / | 4%
CCC(CC)C(=O)NC1CC(=O)N(c2ccc3c(c2)OCCO3)C1 (stereo unspecified) | / | -3% | / | / | /
COCCN(CCOC)c1ncnc2c1c(-c1ccccc1)cn2-c1ccc(C)c(Cl)c1 | / | 28µM* | / | / | /
COc1cccc2c(Cl)c(CC=C(Cl)Cl)c(C)nc12 | 6% | 10µM* | 18% | 6% | 14%
CCCCn1c(C)cc2c(c1=O)C1O[C@](c3ccsc3)(Cc3ccccc31)O2 | / | / | / | -6%[11.5 µM] | /
COC[C@@H]1CCCN1c1ccc2c(c1)O[C@@H](COCc1ccccc1)CN([C@@H](C)c1ccccc1)S2(=O)=O | / | 14µM* | / | / | /
Cc1ccc(-c2cc(C(F)(F)F)n3nc(C(=O)Nc4sc5c(c4C#N)CCC(C)C5)cc3n2)cc1 (stereo unspecified) | / | 1% | / | / | /
SMILES | Rango-impB inh | ClpP mod | CBFb-RUNX1 inh | MBNL1-CUG inh | Rango dissoc inh
Nc1ccc[n+](CC(=O)c2ccc(F)cc2)c1 | / | 1% | / | / | /
COc1ccc(C2C(C(=O)N3CCOCC3)=C(C)NC3=C2C(=O)CC(C)(C)C3)c(OC)c1 (stereo unspecified) | -4% | 16µM* | -2% | 5% | 5%
CCC1(C)Cc2[nH]c(=O)c(C#N)cc2CO1 (stereo unspecified) | 0% | / | 6% | 2% | 5%
CC(=O)c1ccc(NC(=O)c2sc(-n3nc(C)c(Cc4ccc5c(c4)OCO5)c3C)nc2C)cc1 | / | -6% | / | / | /
O=C(CCCn1c(=O)c2cccn2c2ccc(F)cc21)NCc1ccc(Cl)cc1 | / | -19% | / | / | /
COc1ccc(C2C3=C(CCCC3=O)Nc3ccc4ncccc4c32)cc1OC (stereo unspecified) | -1% | 6.3µM* | 0% | ? | -4%
COc1cc(NC(=O)N2CCC3(CC2)Nc2ccccc2-n2cccc23)cc(OC)c1OC | / | -21% | / | / | /
CCCn1c(C(=O)OC)cc2c1ccn2-c1ccc(F)cc1 | 4% | 28µM* | -7% | 7% | -10%
Cc1cccc(NC(=O)CC2SC(=O)N(c3ccccc3)C2=O)c1 (stereo unspecified) | 7% | 35µM* | -11% | -4% | -7%
CC(C)NCC(O)c1ccc(O)c(O)c1 (stereo unspecified) | -3% | 2% | -16% | -6% | 2%
O=C1CC(=C(c2ccccc2)c2ccccc2)C(=O)N1CCN1CCN(c2cccc(Cl)c2)CC1 | 0% | 25µM* | -23% | 4% | -9%
N=C1c2c(cc(=O)n3c2[nH]c2ccccc23)CN1CCN1CCOCC1 | ? | / | -28% | 27% | 21µM*[inhibitor]
COc1ccc(OC)c(-c2cc(C(=O)Nc3c(C)nn(Cc4ccc(Cl)cc4)c3C)no2)c1 | 2% | 35µM* | -2% | 3% | 12%
CCOc1ccc2nc(NCCNC(=O)Nc3ccccc3)c(C#N)cc2c1 | ? | -5% | 10% | 20% | ?
CCOC(=O)c1sc2nc(C)n(CC(=O)Nc3cccc(Cl)c3)c(=O)c2c1C | / | -4% | / | / | /
O=C1CCCN1CCCNc1ncnc2c1cnn2-c1ccc(Cl)cc1 | 0% | 5% | 10% | 2% | -9%
c1ccc(CN2CCN(c3nc(N4CCOCC4)c4ccccc4n3)CC2)cc1 | ? | -26% | / | / | -4%

Screening results (PubChem BioAssay)
